This is a sample that favours compounds with a hit; in the whole collection about 3.2% have one here.
esBAF inh = Bmi1 luciferase reporter increase in mESCs, primary screen, esBAF inhibitor project, mouse ES cells, Bmi1 luciferase knock-in, single point | hit rate 2% among 350,000 | 24 h; 100% = twice the neutral-well signal | reporter increase, % at 12.5 µM; in the data active means activation above about 40%; inconclusive means no clear call, values can overlap the other calls;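 further: 0% = median of the plate's neutral control wells and 100% = double that signal; a rise in the Bmi1 reporter signal indicates esBAF inhibition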
Rtt109 Vps75 = inhibitors of C. albicans Rtt109/Vps75 HAT, primary screen, biochemical, ThioGlo CoA-SH fluorescence, plate reader; Histone acetyltransferase RTT109 (Candida albicans (strain SC5314 / ATCC MYA-2876)), …; purified Rtt109/Vps75, 4 h; inhibition, % at 34.9 µM; hit rate 0.16% among 330,000;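 active means inhibition of at least 50% in every replicate; inconclusive means best replicate reaches 50% inhibition but some replicates fall short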
Target sequence (Q5AAJ8 whole entry, looked up): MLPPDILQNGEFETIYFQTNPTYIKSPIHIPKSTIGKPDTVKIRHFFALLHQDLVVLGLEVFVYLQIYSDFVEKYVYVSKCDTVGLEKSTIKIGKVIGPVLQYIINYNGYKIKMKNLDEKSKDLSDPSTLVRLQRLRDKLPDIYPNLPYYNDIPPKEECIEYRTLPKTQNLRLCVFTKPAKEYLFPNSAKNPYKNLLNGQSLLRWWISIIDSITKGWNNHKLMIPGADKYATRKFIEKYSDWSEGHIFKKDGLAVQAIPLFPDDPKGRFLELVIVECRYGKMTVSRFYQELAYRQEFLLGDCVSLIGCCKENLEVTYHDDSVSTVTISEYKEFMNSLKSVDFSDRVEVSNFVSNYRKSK
dFosB activator = activators of delta FosB homodimer, primary screen, biochemical, fluorescence polarization, TAMRA-CDK5 oligo, single point; Protein FosB (Mus musculus), P13346; purified delta FosB; percent of positive-control signal above neutral wells; activation, % at 25 µM; hit rate 0.99% among 340,000; AID 493131, 2011;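 active means mean activation above about 17%, with every replicate also reaching it, limit read from the data, passing the limit was not always enough; inconclusive means only one of the two conditions met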
CDK5 inh = inhibitors of human CDK5/p35 kinase, primary screen, biochemical, single concentration | Recombinant CDK5/p35, ADP-Glo luminescence, 60 min | inhibition, % at 10 µM | hit rate 0.01% among 330,000;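 active means highest replicate inhibition of at least 50% and at least 75% of replicates reaching 50%; inconclusive means only one of the two criteria met; inactive means both criteria failed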;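 further: plate controls were DMSO neutral control for no effect and GW8510 at 10 µM for full effect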
SMARCA2 activ = SMARCA2 (BRM) function activators, primary screen, cell-based, luminescence, high throughput. MG213 cells, MMTV-luciferase reporter, dexamethasone, overnight. activation, % at 9.1 µM. hit rate 1% among 370,000. AID 652017, 2013; in the data active means activation above about 7.8%;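 further: 0% = vehicle wells and 100% = reference activator wells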
Dyrk1A ADPGlo = rat Dyrk1A kinase inhibitors, primary screen, biochemical, single point, plate reader | Dual specificity tyrosine-phosphorylation-regulated kinase 1A (Rattus norvegicus), Q63470 | ADP-Glo luminescence, NFATc1 peptide | inhibition, % at 12.5 µM | hit rate 0.43% among 310,000 | AID 504441, 2011; in the data active means inhibition above about 50%;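 further: plate controls were vehicle with enzyme for no effect and no enzyme for full effect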
Starred values were filed as active, the others as inactive.

COc1cc(C)ccc1OCc1cc(C(=O)NC(C)Cn2cncn2)no1 (stereo unspecified) was read as esBAF inh 78*, Rtt109 Vps75 -4, dFosB activator -9, CDK5 inh -1, SMARCA2 activ 1 and Dyrk1A ADPGlo -5.
Screening O=C(C[C@@H]1CC[C@@H]2[C@H](COC[C@@H](O)CN2Cc2cccc(F)c2)O1)NCCc1ccncc1 returned esBAF inh -2.
`Cc1nn(CC(=O)Nc2ccccn2)c(=O)c2ccccc12` gave esBAF inh -4, Rtt109 Vps75 10, dFosB activator 0, CDK5 inh 1, SMARCA2 activ 5 and Dyrk1A ADPGlo 7.
Screening Cc1ccc(NC2=C(Cl)C(=O)OC2NC(=O)c2ccccc2)cc1 (stereo unspecified) returned Rtt109 Vps75 -2, dFosB activator -2, CDK5 inh -1, SMARCA2 activ -3 and Dyrk1A ADPGlo 0.
C[C@@H]1CCCCO[C@H](CN(C)C(=O)Cc2ccccc2)[C@@H](C)CN([C@@H](C)CO)C(=O)c2cc(NC(=O)NC3CCCCC3)ccc2O1 was read as esBAF inh -5.
For N#C/C(=C\c1ccncc1)c1nc2c(s1)CCCC2 the results were Rtt109 Vps75 57*, dFosB activator 1, CDK5 inh 0, SMARCA2 activ 5 and Dyrk1A ADPGlo -82.
For O=c1sc2ccccc2n1CCCOc1ccccc1 the results were esBAF inh 81*, Rtt109 Vps75 7, dFosB activator -4, CDK5 inh -2, SMARCA2 activ 7 and Dyrk1A ADPGlo 4.
Screening CC(=O)Nc1ccc2nc3ccccc3nc2c1 returned esBAF inh 42*, Rtt109 Vps75 -149, dFosB activator -9, CDK5 inh -1 and SMARCA2 activ 2.
Screening CCOC(=O)c1sc2nc(-c3ccccc3)ccc2c1N returned Rtt109 Vps75 -27, dFosB activator -1, CDK5 inh 1, SMARCA2 activ 1 and Dyrk1A ADPGlo -1.
Screening Cc1ccc(OCc2cc(C(=O)N3CCC(c4ccccc4Cl)C3)no2)cc1C (stereo unspecified) returned esBAF inh 57*, Rtt109 Vps75 1, dFosB activator -14, CDK5 inh -1, SMARCA2 activ 2 and Dyrk1A ADPGlo -2.
`CCc1nnc2n1N=C(c1ccc(OC)cc1)CS2` gave esBAF inh -6, Rtt109 Vps75 -8, dFosB activator -8, CDK5 inh 1, SMARCA2 activ -1 and Dyrk1A ADPGlo 6.
For O=C(N[C@@H]1CC[C@@H](CC(=O)N2CCCCC2)O[C@@H]1CO)c1ccccn1 the results were esBAF inh 4.
`CO[C@H]1CN(C)C(=O)c2cc(NS(C)(=O)=O)ccc2OC[C@H](C)N(Cc2nccs2)C[C@H]1C` gave esBAF inh -6.
`S=C(c1ccc(-c2ccc(Cl)c(Cl)c2)o1)N1CCOCC1` gave esBAF inh 45*, dFosB activator 4, CDK5 inh 0 and Dyrk1A ADPGlo 3.
COc1cc(CC(=O)OCC(=O)c2c[nH]c3ccccc23)cc(OC)c1OC was read as esBAF inh -7, Rtt109 Vps75 20, dFosB activator -5, CDK5 inh 0 and SMARCA2 activ -2.
Screening COc1ccc(-c2ccc3c(c2)O[C@H](CN(C)C)[C@H](C)CN([C@@H](C)CO)S3(=O)=O)cc1 returned esBAF inh -1.
`COC(=O)c1ccc2c(c1)C(C)(C)C(/C=C/c1ccc(OC)c(OC)c1OC)=[N+]2C` gave esBAF inh -39, Rtt109 Vps75 4, dFosB activator 18*, CDK5 inh 1, SMARCA2 activ -2 and Dyrk1A ADPGlo 10.
`O=c1[nH]c2ccccc2nc1/C=C/c1ccc(F)cc1` gave esBAF inh 56*, Rtt109 Vps75 -2, dFosB activator -8, CDK5 inh 0, SMARCA2 activ 3 and Dyrk1A ADPGlo -3.
Screening Cc1cc(C(=O)OCC(=O)Nc2c(Cl)cccc2Cl)c(C)o1 returned esBAF inh 1, Rtt109 Vps75 -2, dFosB activator 22*, CDK5 inh 2, SMARCA2 activ -2 and Dyrk1A ADPGlo -2.
COc1ccc(CNC(=O)C[C@@H]2CC[C@@H](NC(=O)c3cccc(F)c3)[C@@H](CO)O2)cc1 was read as esBAF inh -4.
C[C@@H]1CN([C@@H](C)CO)C(=O)c2cc(NS(C)(=O)=O)ccc2O[C@H]1CN(C)S(=O)(=O)c1cn(C)cn1 was read as esBAF inh -2.
Screening CCOC(=O)c1c(C)[nH]c(C(=O)OCC(=O)c2ccccc2)c1C returned esBAF inh 45*, Rtt109 Vps75 2, dFosB activator -16, CDK5 inh -1, SMARCA2 activ 5 and Dyrk1A ADPGlo 12.
Cc1noc(C)c1NC(=O)N[C@@H]1CC[C@H](CC(=O)NCc2ccc(Cl)c(Cl)c2)O[C@@H]1CO was read as esBAF inh 3.
For Cc1nn(C)cc1/C=C/C(=O)c1cccs1 the results were esBAF inh 65*, Rtt109 Vps75 5, dFosB activator -3, CDK5 inh 1, SMARCA2 activ 4 and Dyrk1A ADPGlo 6.
Screening COCC#Cc1ccc2c(c1)O[C@H](CN(C)Cc1ccccc1)[C@@H](C)CN([C@@H](C)CO)S2(=O)=O returned esBAF inh -2.
For O=C(NCCn1ccc2ccccc21)c1ccc2c(c1)OCO2 the results were esBAF inh 52*, Rtt109 Vps75 -16, dFosB activator -2, CDK5 inh 1, SMARCA2 activ 4 and Dyrk1A ADPGlo 2.
`Nc1ccc(C(=O)OCc2nc3c(ccc4ccccc43)[nH]2)cc1` gave esBAF inh 79*, Rtt109 Vps75 -4, dFosB activator -5, CDK5 inh 0, SMARCA2 activ -1 and Dyrk1A ADPGlo 6.

Screening results deposited in PubChem by several laboratories.
